Experimental data taken from PubChem BioAssay (NCATS).
Records with an inconclusive call do not appear. Activity calls are given as the source filed them. Calls come from the whole dose curve; as a rule, active = well fitted curve in the direction sought with a large enough effect; inconclusive = small, poorly fitted or top-dose-only effect, or another doubt; inactive = no such curve, though single readings can be large; an effect the other way counts as inactive or inconclusive.

Each molecule was assayed against Cytochrome P450 2C9 (Homo sapiens) (UniProt P11712) (assay: qHTS Assay for Inhibitors and Substrates of Cytochrome P450 2C9 (AID 883; note: nearly all actives have a fitted effect of over 60% in size; for activity change, negative = inhibition: % is set by controls: 0 for no effect and ±100 for the full control effect)). Conditions: recombinant CYP2C9, luciferin-H luminescence, 60 min; series mostly up to 57.1 µM; activity change, negative = inhibition: at the top concentration.
In short: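 A luminogenic readout tracked human CYP2C9 (10nM) converting deoxyluciferin (100uM, at KM) in 25mM KPO4 during 60 min at 37C with regenerated NADPH. Values normalized to 57uM sulphaphenazole as complete inhibition.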
Potency is the fitted concentration of half-maximal effect.

Chain of Cytochrome P450 2C9 (Homo sapiens) (P11712 whole entry, looked up): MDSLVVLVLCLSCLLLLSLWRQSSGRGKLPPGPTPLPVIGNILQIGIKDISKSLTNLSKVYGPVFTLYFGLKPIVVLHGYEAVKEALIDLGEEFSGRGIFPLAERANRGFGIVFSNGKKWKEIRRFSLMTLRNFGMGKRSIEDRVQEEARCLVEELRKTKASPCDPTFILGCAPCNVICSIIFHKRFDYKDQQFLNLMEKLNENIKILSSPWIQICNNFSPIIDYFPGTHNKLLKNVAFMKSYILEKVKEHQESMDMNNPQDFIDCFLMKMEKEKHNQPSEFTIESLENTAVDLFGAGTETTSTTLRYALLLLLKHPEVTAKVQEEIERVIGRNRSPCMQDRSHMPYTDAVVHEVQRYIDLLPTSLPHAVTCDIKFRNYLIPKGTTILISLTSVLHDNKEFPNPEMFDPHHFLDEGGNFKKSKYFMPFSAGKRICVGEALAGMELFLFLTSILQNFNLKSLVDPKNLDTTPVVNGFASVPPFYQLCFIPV

SMILES | activity change, negative = inhibition | Potency
Cc1ccc(NC(=O)c2cccc(N(C)C)c2)cc1NC(=O)c1ccc(O)cc1 | 54.4% (inactive) | –
Cc1cc(NC(=O)Nc2ccc(N(C)C)cc2)c2cc(F)cc(F)c2n1 | – | 6.31 µM (active)
Cc1cc2nc3c(=O)[nH]c(=O)nc-3n(CC(O)C(O)C(O)CO)c2cc1C (centres undefined) | 15.8% (inactive) | –
NC(=O)c1nnn(Cc2cc(Cl)c(C(=O)c3ccc(Cl)cc3)c(Cl)c2)c1N | 52.5% [at 11.4 µM] (inactive) | –
CCC(=C(CC)c1ccc(O)cc1)c1ccc(O)cc1 | – | 12.6 µM (active)
CN1CCN2c3ncccc3Cc3ccccc3C2C1 (centres undefined) | – | 0.0501 µM (active)
NS(=O)(=O)c1cc(Cl)c(Cl)c(S(N)(=O)=O)c1 | 177% [at 25.6 µM] (inactive) | –
Clc1ccc(COC(Cn2ccnc2)c2ccc(Cl)cc2Cl)c(Cl)c1 (centres undefined) | – | 0.316 µM (active)

These molecules were tested against Cytochrome P450 3A4 (Homo sapiens) (UniProt P08684) (assay: qHTS Assay for Inhibitors and Substrates of Cytochrome P450 3A4 (AID 884; note: nearly all actives have a fitted effect of over 50% in size; for activity change, negative = inhibition: % is set by controls: 0 for no effect and ±100 for the full control effect)). Conditions: recombinant CYP3A4, Luciferin-PPXE luminescence; series mostly up to 57.1 µM; activity change, negative = inhibition: at the top concentration.
In short: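 Luminescent readout of luciferin produced by CYP3A4 (20 nM) dealkylation of Luciferin-PPXE, 25 uM (its KM). NADPH-driven reaction ran 60 min at RT after 10 min compound preincubation; data scaled to 57 uM ketoconazole as 100% inhibition.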

Chain of Cytochrome P450 3A4 (Homo sapiens) (P08684 whole entry, looked up): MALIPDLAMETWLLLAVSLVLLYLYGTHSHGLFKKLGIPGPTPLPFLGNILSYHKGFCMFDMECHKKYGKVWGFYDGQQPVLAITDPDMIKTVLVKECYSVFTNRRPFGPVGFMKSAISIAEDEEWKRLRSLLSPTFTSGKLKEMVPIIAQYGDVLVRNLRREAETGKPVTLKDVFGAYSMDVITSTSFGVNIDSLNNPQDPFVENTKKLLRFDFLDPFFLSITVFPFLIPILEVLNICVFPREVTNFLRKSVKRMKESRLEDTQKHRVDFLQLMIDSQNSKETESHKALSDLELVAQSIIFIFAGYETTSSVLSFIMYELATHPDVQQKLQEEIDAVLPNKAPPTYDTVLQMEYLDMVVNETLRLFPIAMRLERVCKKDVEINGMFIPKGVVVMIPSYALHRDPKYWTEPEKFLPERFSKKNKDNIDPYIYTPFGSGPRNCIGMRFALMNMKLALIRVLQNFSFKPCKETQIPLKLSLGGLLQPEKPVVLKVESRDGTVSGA

SMILES | Potency | activity change, negative = inhibition
CN1C(=O)C(Cc2c[nH]c3ccccc23)NC1=S (centres undefined) | 6.31 µM (active) | –
COc1ccc2cc1Oc1ccc(cc1)C[C@H]1c3cc(c(OC)cc3CCN1C)Oc1c(OC)c(OC)cc3c1[C@H](C2)N(C)CC3 | – | -26.1% (inactive)
COC1CCC(C(=O)c2ccc3nc4c(cc3c2)CCCO4)CC1 (centres undefined) | – | 125% (inactive)
Cc1cc(NC(=O)Nc2ccc(N(C)C)cc2)c2cc(F)cc(F)c2n1 | 6.31 µM (active) | –
Cc1cc2nc3c(=O)[nH]c(=O)nc-3n(CC(O)C(O)C(O)CO)c2cc1C (centres undefined) | – | -22.3% (inactive)
CC[C@H](C)C(=O)O[C@H]1C[C@H](O)C=C2C=C[C@H](C)[C@H](CC[C@@H](O)C[C@@H](O)CC(=O)O)[C@H]21 | – | -13.6% (inactive)
CC(NCCc1ccc(O)cc1)C(O)c1ccc(O)cc1 (centres undefined) | – | -19.1% (inactive)
CS(=O)(=O)c1ccc(C2=C(c3ccccc3)C(=O)OC2)cc1 | – | -16.7% (inactive)

These molecules were tested against Cytochrome P450 3A4 (Homo sapiens) (UniProt P08684) (assay: qHTS Assay for Activators of Cytochrome P450 3A4 (AID 885; note: nearly all actives have a fitted effect of over 65% in size)). Conditions: recombinant CYP3A4, Luciferin-PPXE luminescence, 60 min; series mostly up to 57.1 µM; activity change, positive = activation: at the top concentration.
In short: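 Human CYP3A4 dealkylates Luciferin-PPXE to luciferin, which luciferase detection converts to light. Substrate was at its KM (25uM), buffer 200mM KPO4, reaction 60 min at RT.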

SMILES | activity change, positive = activation | Potency
CN1C(=O)C(Cc2c[nH]c3ccccc23)NC1=S (centres undefined) | -108% (inactive) | –
COC1CCC(C(=O)c2ccc3nc4c(cc3c2)CCCO4)CC1 (centres undefined) | – | 5.01 µM (active)
CCCCC(C=O)NC(=O)C(CC(C)C)NC(=O)OCc1ccccc1 (centres undefined) | -79.3% (inactive) | –
Cc1cc(NC(=O)Nc2ccc(N(C)C)cc2)c2cc(F)cc(F)c2n1 | -61.3% (inactive) | –
O=c1cc(-c2ccc(O)c(O)c2)oc2cc(O)cc(O)c12 | -56% [at 25.6 µM] (inactive) | –
Cc1ccc2c(c1)C(=O)[C@]1(O)CCN(c3ccccc3)C1=N2 | -71.6% (inactive) | –
CC1(C)OC2CC3C4CC(F)C5=CC(=O)C=CC5(C)C4C(O)CC3(C)[C@]2(C(=O)CO)O1 (some centres undefined) | -44.8% (inactive) | –
CN(C)c1ccccc1CN1CCCN(Cc2ccccc2N(C)C)C1c1ccncc1 | -30.9% [at 11.4 µM] (inactive) | –
